Assay outcomes from PubChem.
ABHD5 PLIN5 PPI = ABHD5-PLIN5 interaction inhibitors, primary screen, cell lysate, split luciferase complementation, luminescence; hit rate 0.78% among 360,000; Split G. princeps luciferase complementation, 4 h; Perilipin-5 (Homo sapiens) + 1-acylglycerol-3-phosphate O-acyltransferase ABHD5 (Homo …; inhibition, % at 4 µM;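 active means inhibition above the mean inhibition across every tested compound plus 3 SD, cut at about 22% in these data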
NOD2-RIPK2 inh = NOD2-RIPK2 binding disruptors in cells, primary screen, fluorescence, CHO cells, BLA complementation | inhibition, % at 4.98 µM | CCF4 ratio | hit rate 0.38% among 360,000 | Receptor-interacting serine/threonine-protein kinase 2 (Homo sapiens), O43353; in the data active means inhibition above about 21%
CRFR2-BP antag = antagonists of CRF-BP/CRF-R2 complex, primary screen, cell-based, HEK293, calcium dye fluorescence, uHTS. inhibition, % at 11.8 µM. CRF-induced calcium fluorescence. hit rate 0.59% among 350,000;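 active means inhibition of the ligand-induced calcium signal above about 50% at the single tested concentration, limit read from the data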
TLR4 MyD88 comp = inhibitors of TLR4-MyD88 association in cells, primary screen, cell-based, HeLa CL3-4, BLA complementation, FRET ratio | Toll-like receptor 4 (Homo sapiens) + Myeloid differentiation primary response protein … | HeLa CL3-4 TLR4/MyD88 BLA complementation | inhibition, % at 8.4 µM | hit rate 0.18% among 200,000; in the data active means inhibition above about 25%
Target sequence (O00206 whole entry, looked up): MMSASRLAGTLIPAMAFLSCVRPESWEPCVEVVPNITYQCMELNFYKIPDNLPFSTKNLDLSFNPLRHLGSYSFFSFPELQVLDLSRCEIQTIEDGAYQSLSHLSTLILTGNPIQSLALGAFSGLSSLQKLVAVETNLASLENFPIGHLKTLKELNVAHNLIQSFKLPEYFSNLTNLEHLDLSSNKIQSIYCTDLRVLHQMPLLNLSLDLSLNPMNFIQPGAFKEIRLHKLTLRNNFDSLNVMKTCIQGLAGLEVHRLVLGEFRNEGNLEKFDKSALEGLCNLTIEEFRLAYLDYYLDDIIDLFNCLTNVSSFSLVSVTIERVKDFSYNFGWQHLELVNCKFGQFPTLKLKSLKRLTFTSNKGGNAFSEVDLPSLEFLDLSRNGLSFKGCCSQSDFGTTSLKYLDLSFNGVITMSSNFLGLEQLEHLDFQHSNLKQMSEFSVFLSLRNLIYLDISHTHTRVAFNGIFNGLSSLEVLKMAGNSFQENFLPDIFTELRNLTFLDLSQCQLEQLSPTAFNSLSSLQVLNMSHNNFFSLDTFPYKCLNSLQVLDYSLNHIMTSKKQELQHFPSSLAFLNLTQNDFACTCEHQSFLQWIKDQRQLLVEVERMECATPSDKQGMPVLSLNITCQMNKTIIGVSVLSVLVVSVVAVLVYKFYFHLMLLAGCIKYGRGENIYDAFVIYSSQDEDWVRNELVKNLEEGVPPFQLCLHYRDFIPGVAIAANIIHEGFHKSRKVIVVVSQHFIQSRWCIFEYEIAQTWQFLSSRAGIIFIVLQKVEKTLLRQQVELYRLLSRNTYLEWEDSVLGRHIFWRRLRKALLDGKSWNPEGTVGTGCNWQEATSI
Target sequence (Q99836 whole entry, looked up): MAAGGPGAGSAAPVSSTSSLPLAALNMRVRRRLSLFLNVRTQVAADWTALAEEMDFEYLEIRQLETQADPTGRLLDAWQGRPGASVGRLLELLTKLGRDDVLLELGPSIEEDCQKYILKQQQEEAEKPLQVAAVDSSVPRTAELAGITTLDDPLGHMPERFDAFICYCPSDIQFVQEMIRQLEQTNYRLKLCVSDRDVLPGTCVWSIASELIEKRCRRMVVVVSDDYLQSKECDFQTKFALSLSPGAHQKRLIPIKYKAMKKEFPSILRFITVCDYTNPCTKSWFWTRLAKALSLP
m5-HT2A agonist = mouse Htr2a agonists via beta-arrestin recruitment, primary screen, cell-based, luminescence. activation, % at 7.6 µM. CHO-K1 mHTR2A beta-arrestin complementation; percent of 30 µM serotonin response. hit rate 0.66% among 360,000. 5-hydroxytryptamine receptor 2A (Mus musculus), P35363;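 active means activation above a run cutoff, the mean activation of all tested compounds plus 3 SD, cut at about 14% in these data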
TLR9-MyD88 inh = inhibitors of TLR9-MyD88 association in cells, primary screen, cell-based, CHO, BLA complementation, fluorescence; Toll-like receptor 9 (Homo sapiens) + Myeloid differentiation primary response protein …; CCF4 FRET ratio; inhibition, % at 4.98 µM; hit rate 0.21% among 340,000;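 active means inhibition above the mean over all tested compounds plus 3 SD, cut at about 21% in these data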
ABHD5-PLIN5 conf = ABHD5-PLIN5 interaction inhibitors, confirmation, biochemical, luminescence; shares compounds with ABHD5 PLIN5 PPI; AID 651612, 2012; inhibition, % at 4 µM; hit rate 67% among 2,200; in the data active means inhibition above about 23%
HNF4 split-luc = HNF4 dimerization inhibitors, counter-screen for ABHD5-PLIN5 interaction inhibitor project, biochemical, split-luciferase complementation, luminescence; shares compounds with ABHD5 PLIN5 PPI; inhibition, % at 4 µM; hit rate 77% among 2,200;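 active means mean inhibition across replicate wells exceeding the computed hit threshold, cut at about 13% in these data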;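 further: light from luciferase halves that rejoin when HNF4 fusion proteins dimerize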
Of the large screens only hits and unclear results are named; the others gave an inactive call (follow-up assays come after a bar, where shown). An excerpt weighted towards active compounds, which were near 2.4% of everything screened.

O=C(CC1C(=O)NCCN1Cc1ccoc1)NCCc1ccc(Cl)cc1 (stereo not drawn)	ABHD5 PLIN5 PPI 38 | ABHD5-PLIN5 conf inactive | HNF4 split-luc 16
COc1ccc(-n2c(N)c(C(=O)NCc3ccco3)c3nc4ccccc4nc32)c(OC)c1	ABHD5 PLIN5 PPI 29 | ABHD5-PLIN5 conf 51 | HNF4 split-luc 67
CC1CN(c2ccc([N+](=O)[O-])c(NCCOc3ccccc3)c2)CCN1 (stereo not drawn)	ABHD5 PLIN5 PPI 29 | ABHD5-PLIN5 conf inactive | HNF4 split-luc inactive
CC(C)C(C)NC(=O)CSc1nc2scc(-c3ccco3)c2c(=O)n1-c1ccccc1 (stereo not drawn)	ABHD5 PLIN5 PPI 38 | ABHD5-PLIN5 conf inactive | HNF4 split-luc 15
COC(=O)[C@]1(Sc2ccc(OC)cc2)CC(=O)N[C@@H]1c1ccccc1	none (no result: CRFR2-BP antag, TLR4 MyD88 comp, TLR9-MyD88 inh)
CCc1ccc(/C=C/C(=O)c2c(C)cc(C)[nH]c2=O)cc1	ABHD5 PLIN5 PPI 29 | ABHD5-PLIN5 conf 48 | HNF4 split-luc 29
O=C(/C=C/c1cccc(Cl)c1)c1nc2ccccc2[nH]1	ABHD5 PLIN5 PPI 61 | ABHD5-PLIN5 conf 98 | HNF4 split-luc 99
COc1cc(/C=C/C(=O)c2ccc([N+](=O)[O-])o2)ccc1O	ABHD5 PLIN5 PPI 27 (no result: TLR4 MyD88 comp) | ABHD5-PLIN5 conf 96 | HNF4 split-luc 94
COc1ccc(CN2CC[C@@H]3CN(C(C)=O)[C@H](c4ccccc4Br)C[C@@H]32)cc1	none (no result: CRFR2-BP antag, TLR4 MyD88 comp, TLR9-MyD88 inh)
CCCCCCCCN1C(=O)[C@H](CC(=O)N2CCCC2)C[C@@]2(C(=O)OC)CC(C)(C)CC=C12	none (no result: CRFR2-BP antag, TLR4 MyD88 comp, TLR9-MyD88 inh)
Cc1ccc(S(=O)(=O)n2cccc2/C=C/[N+](=O)[O-])cc1	ABHD5 PLIN5 PPI 46 (no result: TLR4 MyD88 comp) | ABHD5-PLIN5 conf 101 | HNF4 split-luc 102
Cn1c(N=Nc2ccc(N3CCOCC3)cc2)[n+](C)c2ccccc21	ABHD5 PLIN5 PPI 24 | ABHD5-PLIN5 conf inactive | HNF4 split-luc 39
CC1(C(=O)NS(=O)(=O)c2ccc(F)cc2F)CCN1C(=O)CC(c1ccccc1)c1ccccc1 (stereo not drawn)	none (no result: CRFR2-BP antag, TLR4 MyD88 comp, TLR9-MyD88 inh)
Cc1cc(CNC(=O)COc2ccc(F)cc2)c2ccccc2n1	none
CC(=O)Nc1cc(-c2ccc(N3CCN(C)CC3)cc2)cn2c(-c3ccc(S(C)(=O)=O)cc3)cnc12	none (no result: CRFR2-BP antag, TLR4 MyD88 comp, TLR9-MyD88 inh)
CCCn1c(=O)[nH]c(=O)c2c1nc(-c1ccc(OC(F)F)c(OC)c1)n2CCOC	none
C#Cc1ccc(CN2CCCC(C(=O)Nc3ccccc3Oc3cccnc3)C2)cc1 (stereo not drawn)	none (no result: TLR4 MyD88 comp)
O=C(c1ccc(S(=O)(=O)Nc2ccccc2Cl)cc1)N1CCCC1	none (no result: TLR4 MyD88 comp)
O=C(/C=C/c1cccnc1)c1ccc(F)c(F)c1	ABHD5 PLIN5 PPI 71 (no result: TLR4 MyD88 comp) | ABHD5-PLIN5 conf 97 | HNF4 split-luc 95
O=C1Nc2ccccc2/C1=C/c1ccccc1Cl	ABHD5 PLIN5 PPI 27 (no result: TLR4 MyD88 comp) | ABHD5-PLIN5 conf 40 | HNF4 split-luc 26
COC(=O)/C=C1\OCc2cc(OCc3ccccc3)ccc21	none (no result: CRFR2-BP antag, TLR4 MyD88 comp, TLR9-MyD88 inh)
COc1cc(NC(=O)C/C(C)=N/NC(=O)C2CCCCC2)c(OC)cc1Cl	none (no result: TLR4 MyD88 comp)
O=[N+]([O-])c1ccc(N2CCN(S(=O)(=O)c3ccccc3)CC2)cc1NCCN1CCOCC1	ABHD5 PLIN5 PPI 23 | ABHD5-PLIN5 conf inactive | HNF4 split-luc inactive
CCOC(=O)/C(=C\c1cccc(O)c1)c1nc2sc(C)c(C)c2c(=O)[nH]1	ABHD5 PLIN5 PPI 53 | ABHD5-PLIN5 conf 85 | HNF4 split-luc 80
COc1ccc(S(=O)(=O)CC(=O)c2cc3cc(Br)ccc3oc2=O)cc1	ABHD5 PLIN5 PPI 33 (no result: TLR4 MyD88 comp) | ABHD5-PLIN5 conf 70 | HNF4 split-luc 53
Cc1nc(CNC(=O)CC2C(=O)NCCN2Cc2ccoc2)nc2c1CCCC2 (stereo not drawn)	ABHD5 PLIN5 PPI 34 (no result: TLR4 MyD88 comp) | ABHD5-PLIN5 conf 45 | HNF4 split-luc 34
CCOc1ccc2c(c1)/C(=C(\C(Cl)=C(Cl)Cl)[N+](=O)[O-])N2	none
CCSC1(SCC)N=C(N)C2(C#N)C(c3ccc(OC)c(OC)c3OC)C12C#N (stereo not drawn)	ABHD5 PLIN5 PPI 25 (no result: TLR4 MyD88 comp) | ABHD5-PLIN5 conf 78 | HNF4 split-luc 72
CCOC(=O)C(C(=O)Nc1ccccn1)C1CCCCC1 (stereo not drawn)	none
O=C(O)CCC(=O)Nc1ccc(SSc2ccc(NC(=O)CCC(=O)O)cc2)cc1	ABHD5 PLIN5 PPI 44 (no result: TLR4 MyD88 comp) | ABHD5-PLIN5 conf 47 | HNF4 split-luc 115
COc1ccc(OCCn2c(C)nc3ccccc32)cc1	none (no result: TLR4 MyD88 comp)
COc1cc(F)ccc1-c1csc(C(NC(C)=O)c2cccc(F)c2)n1 (stereo not drawn)	none (no result: CRFR2-BP antag, TLR4 MyD88 comp, TLR9-MyD88 inh)
COc1cc(NC(=O)C/C(C)=N/NC(=O)C(=O)NC2CCCCC2)c(OC)cc1Cl	ABHD5 PLIN5 PPI 24 | ABHD5-PLIN5 conf inactive | HNF4 split-luc inactive
C=CCn1c(SCC(=O)N2CCOCC2)nc2scc(-c3ccco3)c2c1=O	ABHD5 PLIN5 PPI 33 | ABHD5-PLIN5 conf 23 | HNF4 split-luc 49
COc1cccc(-c2cc(CNC(=O)[C@H]3O[C@@H](n4cnc5c(N)ncnc54)[C@H](O)[C@@H]3O)no2)c1	none (no result: CRFR2-BP antag, TLR4 MyD88 comp, TLR9-MyD88 inh)
Cc1cccc(C)c1NC(=O)C(C1CC1)n1c(=O)c(-c2ccco2)nc2ccccc21 (stereo not drawn)	ABHD5 PLIN5 PPI 61 (no result: CRFR2-BP antag, TLR4 MyD88 comp, TLR9-MyD88 inh) | ABHD5-PLIN5 conf 43 | HNF4 split-luc 25
Cc1nc(Cl)c(C#N)cc1-c1ccccc1	none
CC(C)Oc1ccc(C(=O)/C=C2/C(=O)Nc3ccccc32)cc1	ABHD5 PLIN5 PPI 62 (no result: TLR4 MyD88 comp) | ABHD5-PLIN5 conf 82 | HNF4 split-luc 86
CC1(C)Cc2cccc(OCC(=O)N3CCN(c4ccccc4)CC3)c2O1	ABHD5 PLIN5 PPI 82 | ABHD5-PLIN5 conf inactive | HNF4 split-luc inactive
O=C1Nc2ccc(Br)cc2/C1=C/C(=O)c1ccc2c(c1)OCO2	ABHD5 PLIN5 PPI 72 (no result: TLR4 MyD88 comp) | ABHD5-PLIN5 conf 93 | HNF4 split-luc 90
